Screens from PubChem BioAssay.
This is a sample that favours compounds with a hit; in the whole collection about 1% have one here.
RXFP1 antagonist: RXFP1 (human) relaxin receptor antagonism; Q9HBX9; HEK293-RXFP1, relaxin-stimulated cAMP HTRF, 30 min; active compounds read low; activity change, negative = inhibition, % at 57.5 µM; actives 0.59% (n = 350,000); AID 1259400;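 active = activity change of -60% or lower, but not beyond a set lower limit; inconclusive = change between -60% and -40%, or beyond the set limit; inactive = change above -40%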
Target sequence (Q9HBX9 whole entry, looked up): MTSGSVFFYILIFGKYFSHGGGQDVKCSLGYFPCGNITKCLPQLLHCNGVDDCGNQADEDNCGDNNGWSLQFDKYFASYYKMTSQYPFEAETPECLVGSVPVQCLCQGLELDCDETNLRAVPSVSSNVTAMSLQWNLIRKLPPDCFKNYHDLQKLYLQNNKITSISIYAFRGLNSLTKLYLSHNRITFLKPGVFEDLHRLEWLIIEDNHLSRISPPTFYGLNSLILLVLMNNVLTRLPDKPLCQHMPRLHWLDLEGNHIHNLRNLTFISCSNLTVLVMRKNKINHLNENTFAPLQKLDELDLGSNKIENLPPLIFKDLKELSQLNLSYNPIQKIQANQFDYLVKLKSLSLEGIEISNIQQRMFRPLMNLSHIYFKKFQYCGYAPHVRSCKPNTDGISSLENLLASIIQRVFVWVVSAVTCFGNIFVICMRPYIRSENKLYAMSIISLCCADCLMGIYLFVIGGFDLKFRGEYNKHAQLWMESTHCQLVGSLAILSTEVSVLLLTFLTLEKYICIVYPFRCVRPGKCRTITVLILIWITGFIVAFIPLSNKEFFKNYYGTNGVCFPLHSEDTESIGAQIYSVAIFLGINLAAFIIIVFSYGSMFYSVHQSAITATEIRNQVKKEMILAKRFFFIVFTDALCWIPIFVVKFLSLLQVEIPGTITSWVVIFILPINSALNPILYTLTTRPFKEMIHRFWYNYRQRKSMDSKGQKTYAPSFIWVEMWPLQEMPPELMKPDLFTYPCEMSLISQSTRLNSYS
TSHR antagonist: human thyrotropin receptor antagonism; TSHR-expressing cells, TSH-stimulated cAMP HTRF, 2 h; active compounds read low; activity change, negative = inhibition, % at 11.5 µM; actives 0.2% (n = 330,000);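 active = activity change below a set negative limit, meaning inhibition stronger than a set level, cut at about -70% in these data; inconclusive = activity change between two set negative limits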
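Antagonism was scored as loss of TSH-driven cAMP in TSHR cells, stimulated with 4nM TSH (EC80) for 2 hours at 37 deg C and detected by homogeneous HTRF competition immunoassay.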
RXFP1 ag: agonists of human relaxin receptor RXFP1. actives 0.3% (n = 370,000). Q9HBX9. HEK293T-RXFP1 cAMP TR-FRET, 30 min; response scale: percent of porcine relaxin response, buffer zero. Potency, µM (titrated, usually from 57.5 µM), hits mostly activators; active = well fitted activation curve with a large enough effect; inconclusive = small, poorly fitted or top-dose-only effect; also: nearly all actives have a fitted effect of over 60% in size
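HEK293T cells stably expressing RXFP1 were pretreated with the PDE4 inhibitor Ro 20174, exposed to compounds for 30 min at 37C, lysed, and cAMP was read by TR-FRET. Data normalized to buffer (basal) and 29 nM porcine relaxin (100%).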
gsp ag: gsp mutant agonism. gsp mutant cells, cAMP HTRF, 30 min. Potency, µM (doses to about 76.9 µM), hits mostly activators. actives 0.13% (n = 340,000); active = well fitted activation curve with a large enough effect; inconclusive = small, poorly fitted or top-dose-only effect, or another doubt; inactive = no such curve, though single readings can be large or run the other way; cell line not stated here;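 also: phosphodiesterase inhibitor Ro 20-1724 added with compounds to block cAMP breakdown; nearly all actives have a fitted effect of over 60% in size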
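Cells in DMEM/10% FBS with G418 were pretreated with compounds in DMSO plus […] (300 uM stock) for 30 min at 37C. cAMP was measured by HTRF (cAMP-d2 plus anti-cAMP antibody-K) after 30 min at room temperature.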
gsp antagonist: gsp mutant antagonism. gsp-mutant cells, cAMP HTRF, 30 min. Potency, µM (doses to about 76.9 µM), most hits filed as inhibitors. AID 624288. actives 0.4% (n = 340,000); calls by dose curve; cell line not stated here;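 also: intracellular cAMP measured with PDE inhibitor Ro 20-1724 present during compound exposure; nearly all actives have a fitted effect of over 65% in size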
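HTRF cAMP measurement after 30 min RT detection following 30 min, 37C compound treatment alongside […] (added as 300 uM solution) in G418-selected cells seeded at 2000/well and grown 16–24 h.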
Each line names hits and unclear results; the compound was inactive in the other large screens; ! = not confirmed by another sample.

Cc1cc2c(C(C)C)c(O)c(O)c(C=O)c2c(O)c1-c1c(C)cc2c(C(C)C)c(O)c(O)c(C=O)c2c1O	RXFP1 antagonist inconclusive, TSHR antagonist -79.7! (no result: gsp ag, gsp antagonist)
O=C(N[C@H]1N=C(c2ccccc2F)c2cccc3c2N(CC3)C1=O)c1cc2ccccc2[nH]1	none (no result: TSHR antagonist, RXFP1 ag, gsp ag, gsp antagonist)
Cc1[nH]n(-c2ccccc2)c(=O)c1C(c1ccc([N+](=O)[O-])cc1)c1c(C)[nH]n(-c2ccccc2)c1=O	gsp ag inconclusive, gsp antagonist 25.1µM
CCc1ccc(CN2CCN(Cc3ccc(SC)cc3)CC2)cc1	RXFP1 antagonist -62
O=C(CBr)Nc1ccc(Cl)cc1C(=O)c1ccccc1F	none (no result: TSHR antagonist, RXFP1 ag, gsp ag, gsp antagonist)
COc1ccc(C(O)C(C)NC(C)C(O)c2ccc(OC)cc2)cc1 (stereo not drawn)	none (no result: TSHR antagonist, RXFP1 ag)
CCO[C@H]1O[C@@H]2OC3(C)CC[C@H]4[C@H](C)CC[C@@H]([C@H]1C)[C@@]24OO3	none (no result: TSHR antagonist, RXFP1 ag, gsp ag, gsp antagonist)
C[C@]12CC[C@H]3[C@@H](CC[C@]4(O)C[C@@H](O)CC[C@]34C=O)[C@@]1(O)CC[C@@H]2C1=CC(=O)OC1	TSHR antagonist -72.0 (no result: RXFP1 antagonist, gsp ag)
O=[N+]([O-])c1ccc(Sc2nc3ccccc3o2)c([N+](=O)[O-])c1	TSHR antagonist -71, gsp ag inconclusive
CCN(CC)CCOC(=O)C(C)(c1ccccc1)c1ccccc1	none (no result: TSHR antagonist, RXFP1 ag, gsp ag, gsp antagonist)
COc1ccc(CC2(CCc3ccncc3)C(=O)NC(=O)NC2=O)c(OC)c1	gsp ag inconclusive
C=CCc1cc(C=C2C(=O)N(C)C(=O)N(C)C2=O)cc(OCC)c1OCc1ccccc1	RXFP1 antagonist -77.0
Cn1cccc1/C=C1/C(=O)NC(=S)N(Cc2ccc(F)cc2)C1=O	RXFP1 antagonist -68.7
COc1cccc(C(=O)CCN[C@@H](C)[C@H](O)c2ccccc2)c1	none (no result: TSHR antagonist, RXFP1 ag, gsp ag, gsp antagonist)
C[n+]1c(-c2ccccc2)cc(-c2ccc(Cl)cc2)cc1-c1ccccc1	RXFP1 antagonist -88.3
CCOc1ccc(-n2nc3c(=S)[nH]nc(C)c3c2C)cc1	RXFP1 ag 5.6µM, gsp ag inconclusive
CC1Sc2c(C(=O)O)c(=O)c3cc(F)c(N4CCNCC4)cc3n21 (stereo not drawn)	none (no result: TSHR antagonist, RXFP1 ag, gsp ag, gsp antagonist)
O=C(COc1ccc(S(=O)(=O)N2CCCCC2)cc1)N1CCN(Cc2ccccc2)CC1	gsp ag 32µM
CN(C)c1ccc(-[n+]2c(-c3ccccc3)cc(-c3ccccc3)cc2-c2ccccc2)cc1	RXFP1 antagonist -105.2, gsp ag inconclusive
O=C(O)c1cccc2c1NC(c1cccc([N+](=O)[O-])c1)C1CC(Sc3ccccc3[N+](=O)[O-])C(Cl)C21 (stereo not drawn)	gsp antagonist inconclusive
NC1(c2ccccc2)CCCCC1	none (no result: TSHR antagonist, RXFP1 ag, gsp ag, gsp antagonist)
CCCn1c(C)c(C(=O)c2ccc3ccccc3c2)c2ccccc21	none (no result: RXFP1 antagonist, RXFP1 ag, gsp ag, gsp antagonist)
c1ccc(-c2cc(-c3ccccc3)[n+](-c3ccccc3)c(-c3ccccc3)c2)cc1	RXFP1 antagonist inconclusive, TSHR antagonist -78.1, gsp antagonist 50.1µM
COc1ccc(OCC(=O)N2CCN(Cc3cccc(OC)c3OC)CC2)cc1	none (no result: TSHR antagonist, gsp ag, gsp antagonist)
CCCCCNc1c(C(=O)OCC)c(=O)[nH]c2ccccc12	gsp ag inconclusive
CN1C2CCC(C)(C)C1CC(OC(=O)C(O)(c1cccs1)c1cccs1)C2 (stereo not drawn)	none (no result: TSHR antagonist, RXFP1 ag, gsp ag, gsp antagonist)
COc1cc(C(C)=O)ccc1OC(=O)N(C)c1ccccc1	TSHR antagonist -121.9
O=C(O)c1ccc(/C=C/c2nc3ccccc3c(=O)n2-c2ccc(Br)cc2)cc1	gsp antagonist 14.1µM
O=C(CSc1nnc(NC(=O)c2cccc(F)c2)s1)NCc1ccco1	gsp ag inconclusive
C#CC(O)(C=CCl)CC (stereo not drawn)	none (no result: TSHR antagonist, RXFP1 ag, gsp ag, gsp antagonist)
O=c1[nH]c(=S)[nH]c(O)c1N=Nc1ccc2c(c1)OCCO2	RXFP1 antagonist -95
CCC(=O)C(CCN(C)C)(c1ccccc1)c1ccccc1	none (no result: TSHR antagonist, RXFP1 ag, gsp ag, gsp antagonist)
N[C@@H](Cn1ccc(=O)[nH]c1=O)C(=O)O	none (no result: RXFP1 antagonist, RXFP1 ag, gsp ag, gsp antagonist)
COC(=O)c1ccc(NS(=O)(=O)NC(=O)c2cn(C)c3ccccc23)cc1	none
Cc1ccc(OCC(=O)N2CCN(CCc3ccncc3)CC2)cc1	none (no result: TSHR antagonist, gsp ag, gsp antagonist)
